This note sets out measurements from PubChem BioAssay AID1220 (Sanford-Burnham Center for Chemical Genomics, 2008).

In all, about 190,000 compounds went through this assay and about 1,300 (0.68%) were called active. Shown is part of a subset that was picked to be rich in actives. Unmarked numbers belong to inactive results. No stated cut-off is given here; in the data, active means inhibition above about 50%; inactive means the rest.

Chain of Mannose-6-phosphate isomerase (Homo sapiens) (P34949 whole entry, looked up): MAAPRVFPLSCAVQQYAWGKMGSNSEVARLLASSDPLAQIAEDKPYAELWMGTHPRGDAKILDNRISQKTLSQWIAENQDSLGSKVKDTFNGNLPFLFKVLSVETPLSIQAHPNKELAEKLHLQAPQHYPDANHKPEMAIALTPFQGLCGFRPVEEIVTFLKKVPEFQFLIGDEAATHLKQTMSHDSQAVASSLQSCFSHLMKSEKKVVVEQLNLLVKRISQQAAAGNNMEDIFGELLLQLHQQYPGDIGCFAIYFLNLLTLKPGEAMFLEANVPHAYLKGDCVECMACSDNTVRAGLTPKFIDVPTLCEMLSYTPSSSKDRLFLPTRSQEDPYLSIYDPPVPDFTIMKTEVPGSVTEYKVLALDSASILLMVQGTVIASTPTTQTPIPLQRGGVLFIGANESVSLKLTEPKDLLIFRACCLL

This assay has as its target Mannose-6-phosphate isomerase (Homo sapiens) (UniProt P34949). Put plainly: human PMI inhibitors, high substrate, primary screen, biochemical, fluorescence intensity, high mannose 6-phosphate (AID 1220). The settings on record: recombinant PMI enzyme, coupled fluorescence intensity; at 20 µM; active compounds read high.
Broadly, the inhibition is the drop in the measured response relative to a control, in per cent. Take `CCOC(=O)N1CCN(c2cc(=O)n(-c3ccccc3C)c(=O)[nH]2)CC1`: the inhibition is -8%. Then `COc1cc(/C=C(\C#N)C(=O)Nc2ccc3ccccc3c2)c([N+](=O)[O-])cc1OC`, with 67% (active); and `CCN1C/C(=C/c2ccc(OC)c(O)c2)C(=O)/C(=C/c2ccc(OC)c(O)c2)C1`, with 36.6%; and `Cc1ccc2nc3c(cc2c1)c(NC(=O)c1cccnc1)nn3C`, with 13.2%. Under `CCOC(=O)N1CCC(NS(=O)(=O)c2ccc3c(c2)CCN3C(C)=O)CC1` stands 2.5%; under `Cc1cccc(C(C)C)c1NC(=O)C1CN(S(=O)(=O)c2ccccc2)CCN1S(=O)(=O)c1ccccc1` (stereo not given), 1.2%; under `CCOC(=O)Nc1cc(OC)c(OC)cc1Cc1nccc2cc(OC)c(OC)cc12`, -1.9%. Then `CCCCc1cc(=O)oc2cc(O)cc(O)c12`, with 64% (active).

With `Cc1cc2nn(-c3cccc4ccccc34)nc2cc1NC(=O)c1cccs1`, the inhibition was 15.2%. Under `COCCNc1c(-c2ccc(OC)cc2)nc2ccc(Cl)cn12` stands -8.6%; under `CC(=O)Nc1ccc(NC2=C(Cl)C(=O)c3ccccc3C2=O)cc1`, 57.8% (active); under `C=CCc1cc(/C=N/NC(=O)CSc2nnc(CCCc3ccc(OC)cc3)o2)cc(OC)c1O`, -3.4%. Then `C(=N\Nc1nc2ccccc2[nH]1)/c1ccccn1`, with -33.9%; and `O=C(c1cc(F)c(F)cc1Cl)N1CCN(c2ccc([N+](=O)[O-])c3ncccc23)CC1`, with 46.1%; and `O=C(COc1cccc(C(F)(F)F)c1)N1CCN(c2ccc(O)cc2)CC1`, with 50.6% (active). Regarding `COc1ccc(CNC(=S)Nc2ccc(OC)cc2)cc1`, the inhibition is 7.4%. Then `COC(=O)C1=C(C)NC(=O)/C1=C\c1cc(C)n(-c2ccccc2F)c1C`, with -51.3%. `COc1ccc(N2CCN(c3nc4ccccn4c(=O)c3C=O)CC2)cc1`: the inhibition is 42.4%. Then `Cc1ccc(Nc2nc(-c3c(C)nc4ncccn34)cs2)cc1`, with 18.6%. Under `CCN1C(=O)/C(=C/c2ccc(C)o2)N(C)C1=S` stands 28%; under `CC(CCc1ccccc1)NC(=O)C(=O)N1CCOCC1` (stereo not given), 0.1%; under `CCC(=O)NC(c1ccc(C)cc1)c1cc([N+](=O)[O-])c2cccnc2c1O` (stereo not given), 54.5% (active). Then `N#Cc1c(N2CCCCC2)nc(N)c2c(N)nc3c(c12)CC(CCl)O3` (stereo not given), with 47.3%; and `CCOc1ccc(N(C(=O)C2CCCO2)C2C=CS(=O)(=O)C2)cc1` (stereo not given), with -4.8%.

For `CCOP(=O)(OCC)C(Nc1ccccn1)c1ccccc1` (stereo not given), the inhibition was -3.9%. Then `CCS(=O)(=O)c1c(S(=O)(=O)CC)c2ccccn2c1C(N)=O`, with -1%. As to `CC(C)C(=O)NC(c1ccccc1)c1cc([N+](=O)[O-])c2cccnc2c1O` (stereo not given), the inhibition is 60.9% (active). Under `COc1ccc(C(=O)Nc2ccc3c(c2)OCCO3)cc1` stands -6.5%. Under `C=CCn1c(COc2ccc(Cl)cc2)nnc1SCC(=O)NCC(=O)OCC` stands -3.6%; under `Nc1ccc2nc(C(F)(F)F)[nH]c2c1`, 37%. `Cc1cc(=S)cc(C)n1CCO`: the inhibition was -138%. Then `Cc1c(N=Cc2ccc(O)c(Br)c2)cccc1[N+](=O)[O-]`, with 12.1%; and `c1ccc(N2CCN(Cc3ccnc4ccccc34)CC2)cc1`, with -101%; and `COc1ccc(CCN2CC(C#N)=C3c4cc(OC)c(OC)cc4CCN3C2)cc1OC`, with 21.4%.

As for `COC(=O)c1ccccc1N/C=C1\CCc2c(c(C)nn2-c2ccccn2)C1=O`, the inhibition is 73.6% (active). Under `COc1ccc(C(=O)OC2CCN(c3ncc(C(F)(F)F)cc3Cl)CC2)cc1` stands 54.2% (active); under `O=C(CN1CCN(c2ccc(O)cc2)CC1)Nc1ccc2c(c1)OCCO2`, 62.8% (active); under `CN1CCc2cc3c(c4c2[C@H]1[C@H](O)c1ccccc1-4)OCO3`, 16.9%. For `CCCn1c(SCC(=O)C(C)(C)C)nc2ccccc21`, the inhibition is -8.2%. Then `O=[N+]([O-])c1cccnc1N1CCOCC1`, with 7.1%; and `O=c1[nH]c2cc3c(cc2cc1CN(Cc1nnnn1CC1CCCO1)C1CCCCC1)OCO3` (stereo not given), with 5.5%; and `O=C(CNc1ccccc1)N/N=C/c1ccc([N+](=O)[O-])o1`, with 8%. Regarding `COc1cc(OC)c([N+](=O)[O-])cc1/C=N/NC(=O)c1ccncc1`, the inhibition was 58.7% (active). Then `CCCCCOC(=O)CSc1nc2c(c(=O)[nH]c(=O)n2C)n1CCc1ccccc1`, with 107% (active); and `O=C(NCc1ccc2c(c1)OCO2)Nc1ccc2nsnc2c1`, with 26.7%. Then `O=C1Nc2ccc(S(=O)(=O)N3CCCC3)c3ccc(S(=O)(=O)N4CCCC4)c1c23`, with 32.5%; and `O=C(c1ccc(S(=O)(=O)N2CCCCC2)cc1)N1CCc2ccccc2C1`, with 11.9%; and `O=C1CCCC(O)=C1C=NCc1ccccc1`, with -2.2%. Then `O=C(/C=C\c1ccco1)Oc1cccc2cccnc12`, with 34.3%. `Cc1[nH]n(-c2ccccc2)c(=O)c1/C=N/O`: the inhibition was 5.9%. Under `O=C(NC(Cc1c[nH]c2ccccc12)C(=O)NCCCN1CCOCC1)c1cccs1` (stereo not given) stands 11.4%; under `COc1ccc(/C=C/C(=O)c2ccc(OC)cc2OC)c(OC)c1`, 9.4%; under `C=CCNC(=S)NNC(=O)c1cccn(Cc2ccc(Cl)cc2Cl)c1=O`, -10.6%. Under `O=C1CCCC/C1=C\Nc1ccc(O)cc1` stands 25%; under `COC(=O)CS(=O)(=O)c1cc([N+](=O)[O-])ccc1NC(=O)OC`, 13.9%.

Take `CCc1ccccc1NC(=O)c1cccc(Oc2ccc([N+](=O)[O-])cc2Cl)c1`: the inhibition was 6.1%.

With `O=C(NCc1ccc(N2CCCC2=O)cc1)c1cn(CCc2ccccc2)nn1`, the inhibition is 3.8%.

`Cc1ccc(C(=O)NCCCNc2ccccc2[N+](=O)[O-])cc1`: the inhibition was 1.8%. Under `COc1cc(C2C(C#N)=C(N)Oc3c2ccc2ccccc32)ccc1OCC(=O)Nc1cccc(C)c1` (stereo not given) stands 53.4% (active); under `Clc1ccc(C2NCCc3sccc32)cc1` (stereo not given), 10.9%.
